According to PubChem BioAssay AID1508645 (National Center for Advancing Translational Sciences (NCATS), 2021):
Results filed as inconclusive are left out. Where a call stands in place of a potency, no number is given. Calls of active or inactive are those of the source. Calls come from the whole dose curve; as a rule, active = well fitted cell-killing curve with a large enough effect; inconclusive = small, poorly fitted or top-dose-only effect, or effect the other way; inactive = no such curve, though single readings can be large or run the other way.

Experiment: Cell viability assay in S16 Pmp22-HiBiT cells
Conditions: S16 Schwann Pmp22-HiBiT viability, CellTiter-Glo, 24 h; series mostly up to 27.9 µM
Excerpt: Assay Provider: Jim Inglese Ph.D. National Center for Advancing Translational Science, National Institutes of Health, Rockville, MD CMT is a heterogeneous group of neurological disorders that affect approximately 1 in 2,500 people. In particular, the most common form of CMT, CMT1A is genetically linked to the duplication of the PMP22 gene which leads to Schwann cell overexpression, thus manifesting itself as a typical case of dose-sensitive diseases. To identify small molecule compounds that can mediate the expression of PMP22 we developed a phenotypic assay screening strategy by utilizing genome editing techniques to construct Schwann cell lines containing novel reporter technology to monitor the transcriptional or translational regulation of PMP22. For high sensitivity we use a bioluminescent reporter system embedded in the 3' UTR of the PMP22 gene (S16(c9) Pmp22-F2sN) to identify compounds that inhibit gene expression. […] We can further discriminate the effect of all transcriptionally active molecules on PMP22 translation or stability with an assay that incorporates a short NLuc peptide (HiBiT) at the C-terminus of expressed PMP22 (S16(f8) PMP22-HiBiT) allowing alpha complementation and luminescence detection of membrane-associated PMP22 protein. These assays were screened against the NCATS Sytravon Library Collection. Miniaturization of these assays to 1536-well plate format for quantitative high throughput screening (qHTS) yielded rich data sets immediately from the qHTS assay (S16(c9) Pmp22-F2sN), when compared with data from a cell viability assay (Cell TiterGlo) to identify compounds that decreased the output signals through cellular toxicity to streamline the selection process of actives for subsequent characterization using the HiBiT assay (S16(f8) PMP22-HiBiT).
Cell viability assay in S16 Pmp22-HiBiT cells PROTOCOL TABLE (format as described by Inglese J, Shamu CE and Guy RK. 2007) SEQUENCE No. (e.g., 1, 2, 3, etc.); PARAMETER (e.g., Cells, Incubation, Reagent, etc.); VALUE and DESCRIPTION. 1. Cells. Add 500-1,000 cells in 4 uL in growth media (DMEM High Glucose, No Phenol Red media + 10% heat-inactivated FBS + 1% Pen/Strep supplemented media) per well into Greiner 1536-well white/solid bottom high base, TC-treated plates. 2. Compounds. Library compounds and controls added at 23nL per well, transferred by Pin Tool. 3. Incubation. Incubate plates at 37C, 5% CO2, 95% RH for 24 h. 4. Reagent. Add 3uL CellTiter-Glo per well of Greiner 1536-well plates. 5. Incubation. Incubate plates at room temperature for 15 min., protect from light. 6. Detector. Luminescence measured using CCD-based camera (Viewlux). NOTES (numbers refer to Sequence numbers above; values are from representative experiments) 6. Luminescence Read: Clear filter; Exposure = 1 sec, Gain = High, Speed = Slow, Binning = 2X REFERENCES: 1. Inglese J, Shamu CE and Guy RK, Reporting data from high throughput screening of small molecule libraries, Nature Chemical Biology, 2007, 3(8): 438-441. doi.org/10.1038/nchembio0807-438 2. Yasgar A, Shinn P, Jadhav A, Auld DS, Michael S, Zheng W, Austin CP, Inglese J and Simeonov A, Compound Management for Quantitative High-Throughput Screening. J. Assoc. Lab. Auto., 2008, 13: 79-89. doi: 10.1016/j.jala.2007.12.004

Compound | Potency
Cc1cccc(CS(=O)(=O)c2ncc(Cl)c(C(=O)Nc3nc4ccc(F)cc4s3)n2)c1 | 6.45 µM (active)
CCOC(=O)c1c(NC(=O)c2nc(S(C)(=O)=O)ncc2Cl)sc(C(C)=O)c1C | 6.45 µM (active)
COCCCNC(=O)c1ccc(-n2c(-c3ccccc3)cc3c2CCC(C)C3)cc1 (centres undefined) | inactive
O=C(NCCCN1CCN(c2ccc(F)cc2)CC1)c1cc2c(Cl)nc3ccccc3c2s1 | inactive
